Measured values taken from PubChem BioAssay (EPA / NIEHS).
Results filed as inconclusive are left out. Activity calls are given as the source filed them. Rule for the calls: active = hit-call score of the fitted dose curve at least 0.9, where 1 is the maximum; inconclusive = response in the unintended direction; inactive = score below 0.9.

Key:
[1] = molecular target: human Caspase 2 (CASP2), CASP2 (gene 835) (UniProt P42575); experiment: NVS_ENZ_hCASP2: NovaScreen (NVS) Enzymatic Assay for human Caspase 2 (CASP2) (AID 2283135)
Summary of the method: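 E. coli-expressed enzyme in a cell-free protease assay, fluorescence read 1 h after dosing. Compounds at 25 uM in duplicate, with concentration-response up to 50 uM for hits; loss of signal against DMSO baseline.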

[2] = molecular target: rat Monoamine Oxidase, MAO-B, Peripheral (MAOBP), Maob (gene 25750) (UniProt P19643); experiment: NVS_ENZ_rMAOBP: NovaScreen (NVS) Enzymatic Assay for rat Monoamine Oxidase, MAO-B, Peripheral (MAOBP) (AID 2283242)
[3] = system: rat Monoamine Oxidase, MAO-A, Central (MAOAC), gene 29253; experiment: NVS_ENZ_rMAOAC: NovaScreen (NVS) Enzymatic Assay for rat Monoamine Oxidase, MAO-A, Central (MAOAC) (AID 2283243);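 note: potency refers to inhibition seen as signal drop below DMSO baseline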
Summary of the method: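 Rat brain tissue extract used as enzyme source in a cell-free radiometric assay, read by scintillation counting 1.5 hours after dosing. Loss of signal relative to DMSO baseline scored; primary screen at 25 uM in duplicate, actives followed up in concentration series.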

[4] = molecular target: human Ephrin type-A Receptor 2 (EphA2), EPHA2 (gene 1969) (UniProt P29317); experiment: NVS_ENZ_hEphA2: NovaScreen (NVS) Enzymatic Assay for human Ephrin type-A Receptor 2 (EphA2) (AID 2283155)
Summary of the method: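 Cell-free recombinant EphA2 kinase with specific substrate, 1 h, fluorescence with electrophoretic mobility-shift separation of substrate and product. Primary screen at 25 uM in duplicate; hits retested in singleton concentration-response up to 50 uM, referenced to DMSO.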

[5] = molecular target: human Caspase 10 (CASP10), CASP10 (gene 843) (UniProt Q92851); experiment: NVS_ENZ_hCASP10: NovaScreen (NVS) Enzymatic Assay for human Caspase 10 (CASP10) (AID 2283133)
Summary of the method: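 Recombinant human caspase-10 from E. coli, cell-free fluorogenic substrate assay read 1 h after dosing. Primary duplicate screen at 25 uM; hits (e.g. ≥30% inhibition) run singly in concentration-response up to 50 uM, normalised to DMSO.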

[6] = molecular target: human Fibroblast Growth Factor Receptor 1 (FGFR1), FGFR1 (gene 2260) (UniProt P11362); experiment: NVS_ENZ_hFGFR1: NovaScreen (NVS) Enzymatic Assay for human Fibroblast Growth Factor Receptor 1 (FGFR1) (AID 2283159)
Summary of the method: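 Cell-free recombinant kinase with fluorescent substrate, product separated by electrophoretic mobility shift; read 1 hour after dosing, loss of signal relative to DMSO. Initial screen in duplicate at 25 uM, actives followed in concentration series.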

[7] = molecular target: human AMP-activated Protein Kinase, alpha 1 (AMPKa1), PRKAA1 (gene 5562) (UniProt Q13131); experiment: NVS_ENZ_hAMPKa1: NovaScreen (NVS) Enzymatic Assay for human AMP-activated Protein Kinase, alpha 1 (AMPKa1) (AID 2283130)
Summary of the method: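 Recombinant human AMPKα1 activity was measured cell-free by fluorescent substrate conversion with electrophoretic mobility-shift separation, 1 h after dosing. Duplicate single-point screening was at 25 uM; actives (≥30% inhibition) were retested in concentration-response up to 50 uM.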

[8] = molecular target: Bile acid receptor (Homo sapiens) (UniProt Q96RI1); experiment: NVS_NR_hFXR_Agonist: NovaScreen (NVS) Nuclear Receptor Binding Assay for human Farnesoid X Receptor Agonism (FXR) (AID 2283347)
Summary of the method: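 Cell-free TR-FRET binding assay with extracted human FXR protein, agonist format, read 1 h after dosing. Primary screen at 25 uM single concentration in duplicate, actives retested in concentration series; gain of signal versus DMSO.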

Caspase-1 (Homo sapiens) = Caspase-1 (Homo sapiens) (UniProt P29466); experiment: NVS_ENZ_hCASP1: NovaScreen (NVS) Enzymatic Assay for human Caspase 1 (CASP1) (AID 2283132)
Summary of the method: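 Cell-free enzymatic assay with E. coli-expressed recombinant protein; fluorescence intensity read 1 hour after dosing. Single-concentration duplicate screen at 25 uM, then concentration-response up to 50 uM; activity fitted relative to DMSO, loss of signal meaning inhibition.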

[9] = molecular target: human Phosphatase and Tensin Homolog (PTEN), PTEN (gene 5728) (UniProt P60484); experiment: NVS_ENZ_hPTEN: NovaScreen (NVS) Enzymatic Assay for human Phosphatase and Tensin Homolog (PTEN) (AID 2283203)
Summary of the method: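 Cell-free recombinant human PTEN with fluorescent substrate; product separated by electrophoretic mobility shift and read by fluorescence 1 h after dosing. Primary screen in duplicate at 25 uM, actives followed in concentration series versus DMSO.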

[10] = molecular target: human Protein Tyrosine Phosphatase Receptor Type C (PTPRC), PTPRC (gene 5788) (UniProt P08575); experiment: NVS_ENZ_hPTPRC: NovaScreen (NVS) Enzymatic Assay for human Protein Tyrosine Phosphatase Receptor Type C (PTPRC) (AID 2283212)
Summary of the method: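 Yeast-extracted human PTPRC used in a cell-free colorimetric enzyme activity read-out, 1 h after dosing. Primary screen in duplicate at 25 uM; actives rerun in concentration-response up to 50 uM, DMSO as baseline.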

[11] = molecular target: rat Neurotensin Receptor (NTS), Ntsr1 (gene 366274) (UniProt P20789); experiment: NVS_GPCR_rNTS: NovaScreen (NVS) G Protein-Coupled Receptor Assay for rat Neurotensin Receptor (NTS) (AID 2283308)
Summary of the method: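 Rat forebrain membranes; radioligand binding with competitive displacement, read by filter-based scintillation counting 1 h after dosing. Primary screen in duplicate at 25 uM; actives (e.g., 30% inhibition) rerun in concentration-response up to 50 uM, loss-of-signal versus DMSO.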

[12] = molecular target: human Raf-1 Proto-Oncogene, serine/threonine Kinase (RAF1), RAF1 (gene 5894) (UniProt P04049); experiment: NVS_ENZ_hRAF1: NovaScreen (NVS) Enzymatic Assay for human Raf-1 Proto-Oncogene, serine/threonine Kinase (RAF1) (AID 2283216)
Summary of the method: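 Cell-free recombinant kinase with specific fluorescent substrate, product separated by electrophoretic mobility shift; read 1 h after dosing. Primary screen at 25 uM in duplicate; hits then run in concentration-response up to 50 uM, fitted as loss of signal versus DMSO.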

[13] = molecular target: Norway rat Vesicular Monoamine Transporter (VMAT2), neurotransmitter transporter, Slc18a2 (gene 25549) (UniProt Q01827); experiment: NVS_TR_rVMAT2: NovaScreen (NVS) Transporter Assay for Norway rat Vesicular Monoamine Transporter (VMAT2), neurotransmitter transporter (AID 2283376);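 note: actives lower the bound radioligand signal below the DMSO level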
Summary of the method: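 Radioligand displacement binding on rat forebrain tissue preparation, filter-based scintillation read-out 1 hour after dosing. Primary screen in duplicate at 25 uM, then concentration series for actives; loss of signal versus DMSO.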

[14] = molecular target: human Matrix Metalloproteinase-1 (MMP1), MMP1 (gene 4312) (UniProt P03956); experiment: NVS_ENZ_hMMP1: NovaScreen (NVS) Enzymatic Assay for human Matrix Metalloproteinase-1 (MMP1) (AID 2283181)
Summary of the method: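 Human MMP1 enzyme activity measured by fluorescence 1 h after dosing, cell-free, with a specific substrate. Screened in duplicate at 25 uM; hits (e.g. 30% inhibition) run in concentration-response up to 50 uM; loss of signal versus DMSO.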

PPP2CA (gene 5515) = PPP2CA (gene 5515) (UniProt P67775); experiment: NVS_ENZ_hPPP2CA: NovaScreen (NVS) Enzymatic Assay for human Protein Phosphatase 2 Aatalytic subunit Alpha (PPP2CA) (AID 2283199)
Summary of the method: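 Recombinant human PPP2CA with fluorescent substrate; product separated from substrate by electrophoretic mobility shift, read 1.33 h after dosing. Duplicate single-point at 25 uM, then singleton concentration-response up to 50 uM; loss of signal versus DMSO.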

[15] = molecular target: bovine Gamma-Aminobutyric Acid Type A Receptor BDZ, alpha 1 site (GABARa1), GABRA1 (gene 780973) (UniProt P08219); experiment: NVS_LGIC_bGABARa1: NovaScreen (NVS) Ligand-Gated Ion Channel Assay for bovine Gamma-Aminobutyric Acid Type A Receptor BDZ, alpha 1 site (GABARa1) (AID 2283321)
Summary of the method: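 Radioligand competition binding on bovine cortical membranes, 0.75 h, filter-based scintillation counting. Primary single concentration 25 uM in duplicate; actives rerun in concentration-response to 50 uM max. Loss of signal fitted versus DMSO.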

[16] = molecular target: rat Gamma-Aminobutyric Acid Type A Receptor BDZ, alpha 6 site (GABARa6), Gabra6 (gene 29708) (UniProt P30191); experiment: NVS_LGIC_rGABARa6: NovaScreen (NVS) Ligand-Gated Ion Channel Assay for rat Gamma-Aminobutyric Acid Type A Receptor BDZ, alpha 6 site (GABARa6) (AID 2283339)
Summary of the method: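 Rat cerebellar membranes; radioligand binding, filtration and scintillation counting, read 1 h after dosing. Single-concentration duplicate screen at 25 uM, then concentration-response up to 50 uM for actives; loss of signal fitted versus DMSO baseline.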

[17] = molecular target: human Tyrosine Protein Kinase Receptor Tie-2 (Tie2), TEK (gene 7010) (UniProt Q02763); experiment: NVS_ENZ_hTie2: NovaScreen (NVS) Enzymatic Assay for human Tyrosine Protein Kinase Receptor Tie-2 (Tie2) (AID 2283225)
Summary of the method: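 Recombinant human Tie2 kinase activity was read cell-free by fluorescence with electrophoretic mobility shift, 1 hour after dosing. The screen used 25 uM in duplicate, then concentration-response up to 50 uM. Signal loss was scored against DMSO.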

[18] = molecular target: rat Corticotropin Releasing Factor Receptor (CRF), Crhr1 (gene 58959) (UniProt P35353); experiment: NVS_GPCR_rCRF: NovaScreen (NVS) G Protein-Coupled Receptor Assay for rat Corticotropin Releasing Factor Receptor (CRF) (AID 2283300)
Summary of the method: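 Rat cortical membranes used as receptor source in a radioligand competitive displacement binding assay; scintillation read 2 h after dosing. Primary screen run in duplicate at 25 uM; loss of signal versus DMSO baseline indicates binding.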

[19] = read-out: xenobiotic metabolism (CYP2C9), CYP2C9 (gene 1559); experiment: CLD_CYP2C9_6hr: CellzDirect (CLD) Gene Expression Assay for xenobiotic metabolism (CYP2C9) at 6 hours (AID 2283664)
Summary of the method: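 Primary human hepatocytes dosed daily with test chemicals at multiple concentrations; harvested at 6 h. CYP2C9 mRNA induction measured by qNPA chemiluminescence. Gain of signal fitted against 0.2% DMSO vehicle; cytotoxicity annotated from phase-contrast morphology.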

Chain of human Fibroblast Growth Factor Receptor 1 (FGFR1), FGFR1 (gene 2260) (P11362 whole entry, looked up): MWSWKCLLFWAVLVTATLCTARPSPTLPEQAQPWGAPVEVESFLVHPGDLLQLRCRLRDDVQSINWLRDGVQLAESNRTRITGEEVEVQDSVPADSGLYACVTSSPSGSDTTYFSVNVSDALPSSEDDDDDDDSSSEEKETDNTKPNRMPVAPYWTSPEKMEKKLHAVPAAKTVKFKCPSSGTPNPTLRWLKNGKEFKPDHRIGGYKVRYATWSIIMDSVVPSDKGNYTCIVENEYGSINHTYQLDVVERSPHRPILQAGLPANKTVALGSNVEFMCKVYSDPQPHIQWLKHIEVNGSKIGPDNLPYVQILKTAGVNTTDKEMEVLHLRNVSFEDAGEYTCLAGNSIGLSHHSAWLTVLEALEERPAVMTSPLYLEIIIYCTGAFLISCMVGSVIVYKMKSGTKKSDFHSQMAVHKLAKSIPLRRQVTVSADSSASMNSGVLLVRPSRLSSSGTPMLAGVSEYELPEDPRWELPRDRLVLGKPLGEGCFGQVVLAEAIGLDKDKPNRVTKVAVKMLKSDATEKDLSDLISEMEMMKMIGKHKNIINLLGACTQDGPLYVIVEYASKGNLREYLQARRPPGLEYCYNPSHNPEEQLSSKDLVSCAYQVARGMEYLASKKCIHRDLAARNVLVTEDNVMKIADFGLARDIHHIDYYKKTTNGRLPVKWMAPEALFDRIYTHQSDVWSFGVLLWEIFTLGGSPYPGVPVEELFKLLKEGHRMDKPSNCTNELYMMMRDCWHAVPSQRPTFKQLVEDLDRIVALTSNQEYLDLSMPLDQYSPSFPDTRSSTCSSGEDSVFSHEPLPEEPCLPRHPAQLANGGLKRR
Chain of human Caspase 10 (CASP10), CASP10 (gene 843) (Q92851 whole entry, looked up): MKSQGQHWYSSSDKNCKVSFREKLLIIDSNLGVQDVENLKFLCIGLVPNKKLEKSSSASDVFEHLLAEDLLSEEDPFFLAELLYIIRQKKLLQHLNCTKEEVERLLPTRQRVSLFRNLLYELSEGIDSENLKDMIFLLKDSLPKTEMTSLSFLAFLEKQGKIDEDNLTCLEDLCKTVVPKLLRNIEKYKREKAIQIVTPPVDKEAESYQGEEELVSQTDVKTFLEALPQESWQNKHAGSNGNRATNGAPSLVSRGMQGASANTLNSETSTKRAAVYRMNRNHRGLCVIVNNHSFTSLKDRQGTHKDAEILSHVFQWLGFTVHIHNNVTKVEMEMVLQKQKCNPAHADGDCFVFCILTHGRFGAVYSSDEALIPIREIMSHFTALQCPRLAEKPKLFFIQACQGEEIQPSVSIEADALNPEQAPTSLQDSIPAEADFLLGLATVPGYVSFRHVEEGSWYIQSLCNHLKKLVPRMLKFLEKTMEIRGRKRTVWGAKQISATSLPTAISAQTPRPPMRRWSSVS
Chain of human AMP-activated Protein Kinase, alpha 1 (AMPKa1), PRKAA1 (gene 5562) (Q13131 whole entry, looked up): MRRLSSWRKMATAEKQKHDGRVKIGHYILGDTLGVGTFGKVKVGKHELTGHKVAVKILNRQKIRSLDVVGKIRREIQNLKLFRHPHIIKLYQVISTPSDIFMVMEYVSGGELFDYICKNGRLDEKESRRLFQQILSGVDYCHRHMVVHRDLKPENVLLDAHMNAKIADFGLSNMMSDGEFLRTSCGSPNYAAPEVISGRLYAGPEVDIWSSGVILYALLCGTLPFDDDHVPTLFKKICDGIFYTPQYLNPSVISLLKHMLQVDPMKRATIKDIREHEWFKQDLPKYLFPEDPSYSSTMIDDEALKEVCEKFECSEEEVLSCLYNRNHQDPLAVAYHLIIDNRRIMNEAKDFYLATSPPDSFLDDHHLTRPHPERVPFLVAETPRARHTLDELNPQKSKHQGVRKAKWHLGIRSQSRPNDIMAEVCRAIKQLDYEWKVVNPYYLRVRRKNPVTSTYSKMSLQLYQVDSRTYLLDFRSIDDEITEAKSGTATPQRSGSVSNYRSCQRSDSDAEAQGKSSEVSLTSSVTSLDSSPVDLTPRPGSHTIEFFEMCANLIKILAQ
Chain of Caspase-1 (Homo sapiens) (P29466 whole entry, looked up): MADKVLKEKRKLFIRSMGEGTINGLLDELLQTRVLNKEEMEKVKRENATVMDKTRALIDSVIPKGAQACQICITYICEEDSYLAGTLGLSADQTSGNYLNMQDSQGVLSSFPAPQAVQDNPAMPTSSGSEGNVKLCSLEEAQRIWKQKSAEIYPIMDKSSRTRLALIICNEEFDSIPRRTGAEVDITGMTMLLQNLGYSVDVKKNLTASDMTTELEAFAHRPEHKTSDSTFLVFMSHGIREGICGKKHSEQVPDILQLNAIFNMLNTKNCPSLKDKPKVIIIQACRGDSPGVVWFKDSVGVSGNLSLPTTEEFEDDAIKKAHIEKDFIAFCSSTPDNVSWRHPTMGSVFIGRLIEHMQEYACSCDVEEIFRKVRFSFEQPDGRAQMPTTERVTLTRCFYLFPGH
Chain of human Ephrin type-A Receptor 2 (EphA2), EPHA2 (gene 1969) (P29317 whole entry, looked up): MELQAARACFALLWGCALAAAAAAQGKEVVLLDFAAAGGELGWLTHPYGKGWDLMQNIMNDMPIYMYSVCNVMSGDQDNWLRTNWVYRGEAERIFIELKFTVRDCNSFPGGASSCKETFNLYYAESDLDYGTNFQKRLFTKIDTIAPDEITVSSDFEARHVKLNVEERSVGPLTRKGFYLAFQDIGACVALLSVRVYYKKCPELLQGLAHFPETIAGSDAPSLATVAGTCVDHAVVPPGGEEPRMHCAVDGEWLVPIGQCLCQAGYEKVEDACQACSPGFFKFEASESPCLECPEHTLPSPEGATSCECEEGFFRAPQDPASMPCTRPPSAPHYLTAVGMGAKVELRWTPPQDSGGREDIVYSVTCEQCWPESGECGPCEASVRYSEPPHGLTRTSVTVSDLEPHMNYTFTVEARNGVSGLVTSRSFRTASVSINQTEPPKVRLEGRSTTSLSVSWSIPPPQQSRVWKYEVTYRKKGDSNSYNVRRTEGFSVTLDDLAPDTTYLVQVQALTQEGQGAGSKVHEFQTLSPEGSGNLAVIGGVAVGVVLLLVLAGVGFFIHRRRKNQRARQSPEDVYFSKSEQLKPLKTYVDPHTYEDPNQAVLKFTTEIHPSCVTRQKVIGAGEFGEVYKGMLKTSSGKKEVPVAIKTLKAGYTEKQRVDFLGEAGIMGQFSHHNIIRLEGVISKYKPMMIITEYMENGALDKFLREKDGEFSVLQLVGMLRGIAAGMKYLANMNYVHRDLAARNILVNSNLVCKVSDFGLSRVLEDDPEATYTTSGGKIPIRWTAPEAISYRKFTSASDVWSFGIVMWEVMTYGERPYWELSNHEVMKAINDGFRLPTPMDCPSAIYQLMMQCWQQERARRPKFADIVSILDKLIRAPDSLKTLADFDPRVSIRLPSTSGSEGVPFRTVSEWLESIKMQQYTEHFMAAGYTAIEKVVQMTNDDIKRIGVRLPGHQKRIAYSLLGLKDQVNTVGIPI
Chain of human Raf-1 Proto-Oncogene, serine/threonine Kinase (RAF1), RAF1 (gene 5894) (P04049 whole entry, looked up): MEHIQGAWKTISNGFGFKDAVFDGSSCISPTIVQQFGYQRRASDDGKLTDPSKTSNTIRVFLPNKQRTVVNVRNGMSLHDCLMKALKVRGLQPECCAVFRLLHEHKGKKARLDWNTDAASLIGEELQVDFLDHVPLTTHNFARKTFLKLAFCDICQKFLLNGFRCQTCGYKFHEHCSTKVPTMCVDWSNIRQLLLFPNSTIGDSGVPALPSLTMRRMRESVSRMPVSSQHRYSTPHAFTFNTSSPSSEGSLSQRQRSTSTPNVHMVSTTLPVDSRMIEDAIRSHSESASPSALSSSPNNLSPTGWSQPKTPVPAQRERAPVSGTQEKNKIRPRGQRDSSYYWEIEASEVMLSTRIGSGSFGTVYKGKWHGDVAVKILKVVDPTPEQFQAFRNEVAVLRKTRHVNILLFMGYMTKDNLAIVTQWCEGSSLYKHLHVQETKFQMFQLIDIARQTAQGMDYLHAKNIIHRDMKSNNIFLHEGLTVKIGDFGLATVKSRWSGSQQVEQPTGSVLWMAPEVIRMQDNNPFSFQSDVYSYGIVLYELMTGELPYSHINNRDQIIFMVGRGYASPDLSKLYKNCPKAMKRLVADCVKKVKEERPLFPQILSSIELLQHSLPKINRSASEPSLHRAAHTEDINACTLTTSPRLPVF
Chain of human Phosphatase and Tensin Homolog (PTEN), PTEN (gene 5728) (P60484 whole entry, looked up): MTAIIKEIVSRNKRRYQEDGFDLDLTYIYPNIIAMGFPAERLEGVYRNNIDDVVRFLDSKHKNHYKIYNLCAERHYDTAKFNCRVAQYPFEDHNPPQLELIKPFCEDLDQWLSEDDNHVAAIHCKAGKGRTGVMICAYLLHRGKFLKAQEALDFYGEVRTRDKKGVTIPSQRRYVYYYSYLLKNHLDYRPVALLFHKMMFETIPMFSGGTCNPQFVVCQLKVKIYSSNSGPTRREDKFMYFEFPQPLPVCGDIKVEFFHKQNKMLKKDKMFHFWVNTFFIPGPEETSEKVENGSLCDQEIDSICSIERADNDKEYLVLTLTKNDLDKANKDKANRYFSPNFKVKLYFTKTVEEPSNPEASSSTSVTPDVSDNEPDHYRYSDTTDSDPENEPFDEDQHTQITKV
Chain of Bile acid receptor (Homo sapiens) (Q96RI1 whole entry, looked up): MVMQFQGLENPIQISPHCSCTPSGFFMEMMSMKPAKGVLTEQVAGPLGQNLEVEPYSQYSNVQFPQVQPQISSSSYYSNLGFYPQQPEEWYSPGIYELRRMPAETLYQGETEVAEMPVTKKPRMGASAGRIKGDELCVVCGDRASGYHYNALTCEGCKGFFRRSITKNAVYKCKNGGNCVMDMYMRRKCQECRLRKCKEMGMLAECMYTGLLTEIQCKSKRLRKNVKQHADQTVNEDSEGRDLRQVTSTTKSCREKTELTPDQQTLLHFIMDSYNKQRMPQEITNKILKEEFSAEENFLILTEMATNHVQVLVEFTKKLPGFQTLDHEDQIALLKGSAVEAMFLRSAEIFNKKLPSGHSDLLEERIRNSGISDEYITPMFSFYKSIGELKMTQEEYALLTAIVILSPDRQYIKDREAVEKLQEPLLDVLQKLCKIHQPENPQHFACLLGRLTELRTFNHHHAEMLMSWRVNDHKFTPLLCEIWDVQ

Q: `O=[N+]([O-])c1ccc(O)cc1` was tested. Which outcome [1] did it give?
A: inactive

Q: What about the AC50 [2] of the same compound?
A: 39.1 µM (active)

Q: And the AC50 [3]?
A: 16.6 µM (active)

Q: How did the outcome [4] turn out when `Cc1ncc(CO)c(CO)c1O` was run?
A: inactive

Q: For `O=C1CCC(C2CCCCC2)CC1`, which outcome [5] is on record?
A: inactive

Q: `CCOC(=O)c1ccc(O)cc1` was tested. Which outcome [6] did it give?
A: inactive

Q: Which results are given for `c1ccc(C[n+]2cccc3ccccc32)cc1`?
A: outcome [7]: inactive; outcome [8]: inactive

Q: With `O=S(=O)(O)c1ccc(N=Nc2c(O)ccc3cc(S(=O)(=O)O)ccc23)cc1` as the compound, how does the AC50 (Caspase-1 (Homo sapiens)) read?
A: 25 µM (active)

Q: And the outcome [9]?
A: inactive

Q: What about the outcome [10] of the same compound?
A: inactive

Q: What about the outcome [11] of the same compound?
A: inactive

Q: With `Clc1nc(Cl)c(Cl)c(Cl)c1Cl` as the compound, how does the outcome [4] read?
A: inactive

Q: What about the outcome [6] of the same compound?
A: inactive

Q: And the outcome [12]?
A: inactive

Q: What about the outcome [13] of the same compound?
A: inactive

Q: What does the source list for `CCN(Cc1cccc(S(=O)(=O)O)c1)c1ccc(C(=C2C=CC(=[N+](CC)Cc3cccc(S(=O)(=O)O)c3)C=C2)c2ccccc2S(=O)(=O)[O-])cc1`?
A: outcome [5]: inactive; outcome [14]: inactive; outcome (PPP2CA (gene 5515)): inactive

Q: How did the outcome [5] turn out when `O=C(O)c1[nH]n(-c2ccc(S(=O)(=O)O)cc2)c(=O)c1N=Nc1ccc(S(=O)(=O)O)cc1` was run?
A: inactive

Q: And the outcome [9]?
A: inactive

Q: How did the outcome [7] turn out when `O=C(OCCOCCOC(=O)c1ccccc1)c1ccccc1` was run?
A: inactive

Q: And the outcome [6]?
A: inactive

Q: And the AC50 [15]?
A: 1.4 µM (active)

Q: And the outcome [16]?
A: inactive

Q: For `CCC(O)=C1C(=O)CC(C(=O)O)CC1=O` (configuration not stated), which outcome (Caspase-1 (Homo sapiens)) is on record?
A: inactive

Q: What about the outcome [17] of the same compound?
A: inactive

Q: What about the outcome [18] of the same compound?
A: inactive

Q: And the outcome [19]?
A: inactive

Q: Which outcome [6] does the source give for `CC(C)(O)c1ccc(CNC(=O)c2cccnc2Oc2ccc(F)cc2)cc1` here?
A: inactive

Q: What does the source list for `O=C(O)c1ccccc1C(c1ccc(O)cc1)c1ccc(O)cc1`?
A: outcome [7]: inactive; outcome [12]: inactive
